Measurements: the supplement of paper PMC8728848
Only a selection was taken, and the strongest signals are over-represented in it overall.

Experiments:
Experiment in all cases: glycan array binding signal (z-score within array); higher = stronger binding
Settings in all cases: glycan notation: IUPAC condensed, linker removed
Fuc(a1-2)Gal(b1-4)GlcNAc = biological target: Fuc(a1-2)Gal(b1-4)GlcNAc
Method in brief: (§1)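 Columns mapping to the same glycan were averaged after glycan names were converted to IUPAC-condensed notation. The data come from 3228 arrays in the Consortium for Functional Glycomics database, limited to those with an available protein sequence. Binding is reported as a within-array Z-score averaged across arrays of one protein sequence and across linkers.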

Fuc(a1-4)GlcNAc = biological target: Fuc(a1-4)GlcNAc
Method in brief: as §1

Gal(b1-2)Gal = biological target: Gal(b1-2)Gal
Method in brief: as §1

Gal(b1-3)Gal = biological target: Gal(b1-3)Gal
Method in brief: as §1

[1] = biological target: Gal(b1-3)GalNAc(b1-4)[Neu5Ac(a2-3)]Gal(b1-4)Glc
Method in brief: as §1

[2] = biological target: Gal(b1-3)[Neu5Ac(a2-6)]GlcNAc
Method in brief: as §1

[3] = biological target: Gal3S(b1-3)[Fuc(a1-4)]GlcNAc
Method in brief: as §1

Gal4S6S(b1-4)GlcNAc = biological target: Gal4S6S(b1-4)GlcNAc
Method in brief: as §1

GlcA(b1-3)Gal = biological target: GlcA(b1-3)Gal
Method in brief: as §1

[4] = biological target: GlcNAc(b1-3)Gal(b1-4)GlcNAc(b1-3)Gal(b1-4)GlcNAc
Method in brief: as §1

[5] = biological target: GlcNAc(b1-4)[GlcNAc(b1-6)]GalNAc
Method in brief: as §1

Kdn(a2-3)Gal(b1-3)GlcNAc = biological target: Kdn(a2-3)Gal(b1-3)GlcNAc
Method in brief: as §1

[6] = biological target: Man(a1-2)Man(a1-2)Man(a1-3)[Man(a1-2)Man(a1-6)[Man(a1-3)]Man(a1-6)]Man(b1-4)GlcNAc(b1-4)GlcNAc
Method in brief: as §1

[7] = biological target: Man(a1-2)Man(a1-3)[Man(a1-2)Man(a1-6)]Man
Method in brief: as §1

Man(b1-4)GlcNAc = biological target: Man(b1-4)GlcNAc
Method in brief: as §1

[8] = biological target: Neu5Ac(a2-3)Gal(b1-3)GlcNAc
Method in brief: as §1

[9] = biological target: Neu5Ac(a2-3)Gal(b1-3)[Neu5Ac(a2-6)]GalNAc
Method in brief: as §1

[10] = biological target: Neu5Ac(a2-3)Gal(b1-4)[Fuc(a1-3)]GlcNAc(b1-3)Gal(b1-4)GlcNAc
Method in brief: as §1

[11] = biological target: Neu5Ac(a2-3)Gal(b1-4)[Fuc(a1-3)]GlcNAc(b1-3)Gal(b1-4)[Fuc(a1-3)]GlcNAc(b1-3)Gal(b1-4)[Fuc(a1-3)]GlcNAc
Method in brief: as §1

[12] = biological target: Neu5Ac(a2-3)[Neu5Ac(a2-6)]GalNAc
Method in brief: as §1

Neu5Ac(a2-6)GalNAc = biological target: Neu5Ac(a2-6)GalNAc
Method in brief: as §1

[13] = biological target: Neu5Ac(a2-8)Neu5Ac(a2-8)Neu5Ac
Method in brief: as §1

B1: Dectin-1 CTLD (Mus musculus), Q6QLQ4 (protein)
chain: MKYHSHIENLDEDGYTQLDFSTQDIHKRPRGSEKGSRAPSSPWRPIAVGLGILCFVVVVVAAVLGALAFWRHNSGRNPEEKDNFLSRNKENHKPTESSLDEKVAPSKASQTTGGFSQSCLPNWIMHGKSCYLFSFSGNSWYGSKRHCSQLGAHLLKIDNSKEFEFIESQTSSHRINAFWIGLSRNQSEGPWFWEDGSAFFPNSFQVRNTVPQESLLHNCVWIHGSEVYNQICNTSSYSICEKEL
glycan array binding signal (z-score) (Fuc(a1-2)Gal(b1-4)GlcNAc): -0.083 | glycan array binding signal (z-score) (Fuc(a1-4)GlcNAc): -0.141 | glycan array binding signal (z-score) (Gal(b1-2)Gal): -0.384 | glycan array binding signal (z-score) (Gal(b1-3)Gal): -0.471 | glycan array binding signal (z-score) [1]: -0.16 | glycan array binding signal (z-score) [2]: -0.392 | glycan array binding signal (z-score) [3]: -0.474 | glycan array binding signal (z-score) (Gal4S6S(b1-4)GlcNAc): -0.021 | glycan array binding signal (z-score) (GlcA(b1-3)Gal): 4.11 | glycan array binding signal (z-score) [4]: -0.18 | glycan array binding signal (z-score) [5]: 9.99 | glycan array binding signal (z-score) (Kdn(a2-3)Gal(b1-3)GlcNAc): -0.044 | glycan array binding signal (z-score) [6]: 0.004 | glycan array binding signal (z-score) [7]: -0.241 | glycan array binding signal (z-score) (Man(b1-4)GlcNAc): -0.259 | glycan array binding signal (z-score) [8]: -0.294 | glycan array binding signal (z-score) [9]: -0.324 | glycan array binding signal (z-score) [10]: -0.03 | glycan array binding signal (z-score) [11]: 7.53 | glycan array binding signal (z-score) [12]: -0.211 | glycan array binding signal (z-score) (Neu5Ac(a2-6)GalNAc): 0.06 | glycan array binding signal (z-score) [13]: 5.28
